# Assay results reported in PubChem BioAssay AID624134 (Broad Institute, 2012).
# Hit rate of the full screen: of about 1,600 compounds, about 1,100 (69%) were called active. So high a share suggests a set chosen from earlier hits. Not all results are given here. Measured potencies and affinities stand elsewhere. Results filed as inconclusive are left out.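 The calls were made as follows: active = signal drop with fitted half-maximal concentration no higher than twice the top valid tested concentration; inconclusive = flat curve with 30 to 70% signal loss, or poor fit; inactive = the rest, including signal rises and flat curves within 30%.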
# Experiment: HepG2 cell cytotoxicity, dose response, cytotoxicity control for Shn3 inhibitor project, CellTiter-Glo, cherry-picked (AID 624134);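 also: 0% = median of neutral control wells and -100% = median of positive control wells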
# Settings: HepG2 viability, CellTiter-Glo ATP luminescence, 48 h; series mostly up to 35 µM; activity change, negative = cytotoxicity: at the top concentration
row,SMILES,"activity change, negative = cytotoxicity"
1,CC(C)CCNC(=O)c1cc2c(=O)[nH]c3ccccc3c2s1,-3.4% (inactive)
2,Cc1ccc(OC(=O)CCC(=O)Oc2ccc(C)cc2C)c(C)c1,-6.33% (inactive)
3,CCCC(c1nnnn1Cc1ccc(OC)cc1)N1CCN(c2ccccc2)CC1 (stereo not given),0.213% (inactive)
4,CCOC(=O)C1CCN(C(=O)c2ccc(OCC(=O)Nc3cccc(C(F)(F)F)c3)c(OC)c2)CC1,-1.16% (inactive)
5,Cc1ccccc1N/C(=N/S(=O)(=O)c1ccccc1)c1ccc(F)cc1,3.51% (inactive)
6,CCOC(=O)C1CCCN(S(=O)(=O)c2ccc(S(=O)(=O)N(CC)CC)cc2)C1 (stereo not given),-10.4% (inactive)
7,Cc1ccc(CNC(=O)CSc2c3c(nc4ccc(Cl)cc24)CCCC3)o1,-8.16% (inactive)
8,CC1=NOC(=O)/C1=C\c1ccc(-c2cc(Cl)ccc2Cl)o1,-3.66% (inactive)
9,CCOc1cc(/C=C2\C(=O)ON=C2C)ccc1OCc1ccccc1,-10.3% (inactive)
10,O=C(CSc1nc2c(c(=O)n1-c1ccc(Br)cc1)SCC2)NCc1ccco1,-2.52% (inactive)
11,Cc1cc(-n2c(C)cc(C(=O)CSc3nncn3C)c2C)no1,-14.7% (inactive)
12,CCCC(=O)NC(=S)Nc1ccc(N2CCN(C(=O)c3cccs3)CC2)cc1,-8.86% (inactive)
13,O=C(NCCc1ccccc1)c1ccc2c(c1)OCCO2,-7.75% (inactive)
14,CCOC(=O)c1c(NC(=O)c2nn(CC)cc2Br)sc(C)c1C,-2.17% (inactive)
15,CCOC(=O)c1sc(NC(=O)CCCn2nc([N+](=O)[O-])c(Cl)c2C)c(C(=O)OCC)c1C,-11.3% (inactive)
16,COc1ccccc1N1CCN(c2ncc(C(=O)N3CCN(c4cccc(Cl)c4)CC3)c3ccccc23)CC1,-11% (inactive)
17,O=C(Nc1cccc(S(=O)(=O)NC2=NCCC2)c1)C1CC(=O)N(c2ccc3c(c2)OCCO3)C1 (stereo not given),-3.38% (inactive)
18,C=C1C(=O)[C@@]23[C@H](O)C[C@@H]4C(C)(C)CC[C@H](O)[C@]4(C)[C@@H]2C[C@H](O)[C@@H]1[C@H]3O,-9.65% (inactive)
19,O=C(CSc1nc2[nH]ncc2c(=O)[nH]1)Nc1ccccc1C(F)(F)F,-6.41% (inactive)
20,CCc1c(O)nc(SCC(=O)Nc2ccccc2)n(-c2ccccc2)c1=O,-0.296% (inactive)

row,SMILES,"activity change, negative = cytotoxicity"
1,O=C(NCCNC(=O)Oc1cccc2ccccc12)Oc1cccc2ccccc12,-9.86% (inactive)
2,COc1cc2ncnc(N[C@H](C)c3ccccc3)c2cc1OC,-7.07% (inactive)
3,Cc1cc(C)n(-c2cc(-n3nc(C)cc3C)ncn2)n1,-4.14% (inactive)
4,COc1ccc(C(=O)OCC(=O)Nc2ncc([N+](=O)[O-])s2)cc1OC,-13.6% (inactive)
5,CCn1c(C)cc(C(=O)COC(=O)c2ccccc2[N+](=O)[O-])c1C,-3.22% (inactive)
6,CS(=O)(=O)c1ccc(C(=O)OCC(=O)N2CCOCC2)cc1[N+](=O)[O-],-12.7% (inactive)
7,C=C1C(=O)C23C(O)C1CCC2C12COC3(O)C(O)C1C(C)(C)CCC2O (stereo not given),-11.4% (inactive)
8,CCO[C@@H]1OC(C(=O)NC2CC2)=C[C@H](c2coc3ccccc3c2=O)[C@H]1CCCO,-7.66% (inactive)
9,CCCCCCCCCCOC(=O)Cn1c(COc2ccc(OC)cc2)[n+](C)c2ccccc21,-45.4% (inactive)
10,CSc1cccc(NC(=O)N2CCCC(CNS(=O)(=O)Cc3ccccc3)C2)c1 (stereo not given),2.73% (inactive)
11,Cc1nc2ncnn2c(C)c1Cc1cccc(F)c1,9.15% (inactive)
12,CC(C)=CCC/C(C)=C/CNC(=O)C[C@H]1C[C@H](C(=O)N2CCOCC2)[C@@]2(C)c3[nH]c4cc(CCC(=O)N(C)C)ccc4c3CCN2C1=O,-0.565% (inactive)
13,CCC(=O)c1cn(CC(=O)Nc2cccc(C)c2C)c2ccccc12,-5.31% (inactive)
14,O=C(Cn1cc(C(=O)C2CC2)c2ccccc21)Nc1ccccc1Cl,-7.27% (inactive)
15,CCN(CC)C(=S)Sc1c(-c2ccccc2)c2cc(Cl)ccc2[nH]c1=O,-4.13% (inactive)
16,COc1ccc(C(=O)NNC(=O)c2cccc(S(=O)(=O)N3CCOCC3)c2)cc1,-5.14% (inactive)
17,O=C(COC(=O)c1n[nH]c2ccccc12)Nc1ccc(S(=O)(=O)N2CCCC2)cc1,-5.15% (inactive)
18,COc1ccc(NS(=O)(=O)c2ccc(NC(=O)C(CCSC)NC(N)=O)cc2)cc1 (stereo not given),-10% (inactive)
19,O=C(Nc1ccc(S(=O)(=O)N2CCN(Cc3ccccc3)CC2)cc1)c1cnccn1,-11.4% (inactive)
20,O=C(CCS(=O)(=O)c1ccccc1)Nc1nc2c(s1)CCCC2,-13% (inactive)

row,SMILES,"activity change, negative = cytotoxicity"
1,COc1ccccc1/C=C1\CCCC2=C1Nc1nnnn1C2c1ccccc1OC (stereo not given),-11.8% (inactive)
2,O=C(O)c1cccc(COc2ccccc2Cl)c1,-6.88% (inactive)
3,O=C(O)c1cccc(COc2ccc(CO)cc2Cl)c1,0.142% (inactive)
4,CCN(CC)Cc1c(O)ccc2c1O/C(=C\C=C\c1ccccc1)C2=O,-1.45% (inactive)
5,Cc1ccc(-c2ccc(/C=C3\C(=O)ON=C3c3ccccc3)o2)c([N+](=O)[O-])c1,-4.13% (inactive)
6,Cc1ccc(NC(=O)C2CCCN(S(=O)(=O)c3c(C)noc3C)C2)cc1 (stereo not given),-0.872% (inactive)
7,Cc1csc(=O)n1CCC(=O)N(C)Cc1c(F)cccc1Cl,-12.2% (inactive)
8,CCn1cc(CNCc2cn(-c3ccccc3C)nc2-c2ccc(OC)c(F)c2)cn1,-7.23% (inactive)
9,CCN(CC)S(=O)(=O)c1ccc(N2CCOCC2)c(NC(=O)c2nn(C(C)C)c(=O)c3ccccc23)c1,-1.72% (inactive)
10,CCOC(=O)C1CCN(c2cc3c(cc2NC(=O)c2ccccc2Br)n(C)c(=O)n3C)CC1,-8.07% (inactive)
11,CC[C@]12c3[nH]c4cc(CCC(=O)N(C)C)ccc4c3CCN1C(=O)[C@@H](CC(=O)NC/C=C(\C)CCC=C(C)C)C[C@@H]2C(=O)N1CCN(C(=O)c2ccco2)CC1,-14.9% (inactive)
12,COc1ccc(-c2cc(C(F)(F)F)nc(S(=O)(=O)CCCC(=O)Nc3cccnc3Cl)n2)cc1OC,-38.1% (inactive)
13,COc1ccc([C@H]2CC(=O)C=C(c3ccc4c(c3)OCO4)C2)cc1OC,5.26% (inactive)
14,COc1cc(C(=O)OCC(=O)NC2CCCCCC2)ccc1OCC(C)C,-6.66% (inactive)
15,CC(=O)OCC(=O)[C@@]1(O)CC[C@H]2[C@@H]3CCC4=CC(=O)CC[C@]4(C)[C@H]3C(=O)C[C@@]21C,-6.11% (inactive)
16,COc1ccc(S(=O)(=O)N2CCOCC2)cc1NC(=O)COC(=O)CC1CC2CCC1C2 (stereo not given),-3.39% (inactive)
17,Nc1c(Br)cc2c(c1Br)C(O)c1ccccc1-2 (stereo not given),6.05% (inactive)
18,CN(C)c1ncnc2c1C(c1ccccc1)C(C)(C)O2 (stereo not given),-2.79% (inactive)
19,COc1cc(OC)cc(C(=O)OCC(=O)Nc2ccc(F)cc2F)c1,-1.06% (inactive)
20,COc1ccc(OC)c(NC(=O)c2cc(-c3cc(F)ccc3OCC3CCCO3)n[nH]2)c1 (stereo not given),-7.22% (inactive)
